# Experimental data taken from publication PMC10668032, “Altered binding affinity of SIX1-Q177R correlates with enhanced WNT5A and WNT pathway effector expression in Wilms tumor”.
# In all, about 33,000 sequences were measured (“e-score”: median about -0.05, highest 2% from about 0.38 on). The entries come from a sample that favours the highest values as a whole.
# Target: T1, SIX1-Q177R homeodomain (human, UniProt Q15475 108-198, Q177R)
# T1 sequence: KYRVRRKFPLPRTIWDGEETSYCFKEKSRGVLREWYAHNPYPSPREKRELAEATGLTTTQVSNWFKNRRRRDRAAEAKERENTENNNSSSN
# Experiment: universal protein binding microarray; Universal all-10-mer PBM (8x60K, AMADID 030236), 300 nM GST-tagged protein, Alexa Fluor 488 anti-GST; buffer, salt, pH and temperature not stated (as in Berger); high values mean tight binding
# Conditions: protein: ivt; tags: N-terminal GST; dsDNA, one strand shown
# How it was run: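 Binding of GST-tagged homeodomains is given as 8-mer E-scores from the Universal PBM Analysis Suite. The proteins were produced by in vitro transcription/translation, quantified by anti-GST western blot against a recombinant GST standard curve, and applied in duplicate at 300 nM final concentration to universal 'all 10-mer' protein binding microarrays (8×60K format).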
row,Sequence,binding signal [E-score]
1,AGGACACT,0.3795 ± 0.00235
2,CCGACGCC,0.154 ± 0.0342
3,GACACACA,0.334 ± 0.044
4,ACACGTTA,0.297 ± 0.0383
5,GGAGGGGA,0.158 ± 0.02
6,TGGGGTAA,0.26 ± 0.0142
7,CTTACTCC,0.194 ± 0.0358
8,CATGTGTA,0.2594 ± 0.00165
9,AGTGTTTA,0.296 ± 0.0461
10,CTAGTCAC,0.19 ± 0.0126
11,ACGCGCAG,0.175 ± 0.0335
12,CAGTCGGG,0.196 ± 0.029
13,CAAAACAC,0.321 ± 0.0321
14,CACCCGTG,0.3705 ± 0.00306
15,CCATACAC,0.3962 ± 0.00378
16,TCACACGA,0.226 ± 0.00234
17,GTATCGTA,0.18 ± 0.0138
18,CACCGTGA,0.277
19,ATACCATC,0.151 ± 0.00506
20,AGATAGAC,0.154 ± 0.0062
21,GGATAAAC,0.169 ± 0.0541
22,ACAGGGGT,0.266 ± 0.0127
23,ACACCTGC,0.4582 ± 0.00372
24,CACCGAGA,0.276 ± 0.0313
25,ATTCTACA,0.181 ± 0.0191

row,Sequence,binding signal [E-score]
1,GGTACACA,0.322 ± 0.0315
2,CCCGGACA,0.233 ± 0.00728
3,CACGCGAC,0.26 ± 0.00798
4,CACCATCC,0.252 ± 0.00467
5,ACACGTCG,0.323 ± 0.0129
6,CAACACTA,0.34 ± 0.0042
7,GTTCAGAA,0.18 ± 0.0199
8,CCGGGTAC,0.294 ± 0.0102
9,ACCATGAA,0.1618 ± 0.00147
10,AGTGTACA,0.418 ± 0.0292
11,GACACAGC,0.17 ± 0.0393
12,AGGTACTA,0.1967 ± 0.000601
13,CACTGGGG,0.287 ± 0.0142
14,ACCACCCC,0.249 ± 0.0234
15,CACCATCA,0.231 ± 0.0313
16,GCGACACC,0.487 ± 0.00655
17,TCCCCTAA,0.172 ± 0.0106
18,ACCCCACG,0.267 ± 0.00597
19,ATACCGTG,0.301 ± 0.0379
20,AGTGTGAT,0.223 ± 0.0157
21,ACCTTACC,0.155 ± 0.0397
22,ACACTTCT,0.374 ± 0.0413
23,AATACACA,0.188 ± 0.0145
24,CCCGGGAG,0.189 ± 0.00274
25,ACCTGGGA,0.186 ± 0.00272

row,Sequence,binding signal [E-score]
1,CGGATCAG,0.174 ± 0.00822
2,AGCACGCA,0.24 ± 0.0253
3,GAGTGCAC,0.195 ± 0.00266
4,ACACCACG,0.4775 ± 0.00181
5,GTGTTTGA,0.35 ± 0.00533
6,ACCATCCA,0.215 ± 0.0116
7,ACCGTTGG,0.2165 ± 0.000431
8,AAAGTGTT,0.285 ± 0.0563
9,ACCCCGGG,0.302 ± 0.0198
10,GGGGTGTA,0.4856 ± 0.000757
11,GCTGGGTA,0.227 ± 0.00462
12,CGTGTTTA,0.346 ± 0.0127
13,GGGGTCAA,0.253 ± 0.0228
14,CGAGACAC,0.389 ± 0.0103
15,ACCCCGGA,0.299 ± 0.00931
16,ACTCCGCT,0.185 ± 0.0321
17,CCCCTACC,0.237 ± 0.0383
18,GGGTATAC,0.262 ± 0.00267
19,CAAAGGGG,0.188 ± 0.0422
20,AACACCGA,0.4686 ± 0.00331
21,AGTACACT,0.406 ± 0.0266
22,GGGGTTAA,0.198 ± 0.00273
23,AGGACACA,0.224 ± 0.0724
24,AACACTCC,0.379 ± 0.0156
25,AAACACTT,0.252 ± 0.0426

row,Sequence,binding signal [E-score]
1,ATGGGATC,0.185 ± 0.00496
2,ATCCACTC,0.203 ± 0.0237
3,CGGGGTAG,0.221 ± 0.00415
4,GGAGCACC,0.268 ± 0.0396
5,ACCGCACC,0.247 ± 0.013
6,CCCCCCCC,0.188 ± 0.0377
7,ATCGTGTA,0.403 ± 0.0236
8,ACCCCCAC,0.282 ± 0.0258
9,CTGGTGTC,0.4826 ± 0.00371
10,CCGTGTAA,0.44 ± 0.0102
11,GTGTCTAA,0.394 ± 0.0134
12,ACCCAACA,0.251 ± 0.0117
13,CACCAGCG,0.22 ± 0.0046
14,AGTCAGTG,0.207 ± 0.0189
15,GGACACAC,0.382 ± 0.0328
16,CACTTGTC,0.161 ± 0.0236
17,ATACCCTG,0.31 ± 0.0148
18,GACCCCCA,0.233 ± 0.0487
19,CACCCCTA,0.283 ± 0.00661
20,CCTGACCC,0.159 ± 0.0403
21,AGTTCGAA,0.156 ± 0.011
22,AAAGAGTG,0.186 ± 0.0198
23,GTGTGGTA,0.265 ± 0.00181
24,AGCAGGTG,0.335 ± 0.0234
25,ACCCCAGG,0.249 ± 0.0168

row,Sequence,binding signal [E-score]
1,CGTGTTAA,0.391 ± 0.0262
2,ACAGAGGT,0.156 ± 0.00829
3,AAGTAGTG,0.27 ± 0.0294
4,CCATGGAA,0.156 ± 0.015
5,AGACACTA,0.343 ± 0.00686
6,TAAGTGTA,0.373 ± 0.0287
7,CGAACCCC,0.238 ± 0.0417
8,AACACCAC,0.4833 ± 0.00244
9,AGGATACC,0.337 ± 0.0124
10,CACCCAAC,0.301 ± 0.0371
11,ACCGGGTA,0.212 ± 0.00998
12,ATTACACC,0.479 ± 0.0126
13,ATAACCCC,0.266 ± 0.0237
14,ACCATGGT,0.2 ± 0.05
15,AATAGCAC,0.202 ± 0.00634
16,GGGTGCAA,0.261 ± 0.0357
17,ACACTGGG,0.412 ± 0.0164
18,ACACGTCC,0.373 ± 0.00921
19,ATATATAC,0.154 ± 0.00578
20,AGGGTAAC,0.176 ± 0.0073
21,ATTGACTC,0.162 ± 0.0495
22,ACAAGGGT,0.21 ± 0.00286
23,ACCAACGC,0.246 ± 0.0108
24,ACACCGAG,0.4783 ± 0.00449
25,GTAACAGA,0.16 ± 0.00854

row,Sequence,binding signal [E-score]
1,CCGTGTCA,0.465 ± 0.00781
2,AGAAACAC,0.408 ± 0.0147
3,AAAGACAC,0.425 ± 0.0124
4,TACACGAA,0.3773 ± 0.000856
5,CGGTGTTC,0.476 ± 0.00165
6,CGGGTCGC,0.189 ± 0.0605
7,CGGACGAC,0.152 ± 0.037
8,ACACCTTG,0.44 ± 0.00935
9,GTAGACAC,0.409 ± 0.0281
10,GACGATAC,0.205 ± 0.0214
11,CACGCCCC,0.29 ± 0.0136
12,TAGAGTCA,0.196 ± 0.0118
13,AGTGATAC,0.265 ± 0.0283
14,ACAGCACC,0.1838 ± 0.000898
15,CGGGGTTA,0.22 ± 0.0181
16,GGTTGCAC,0.183 ± 0.0188
17,AACGGTGT,0.4669 ± 0.000509
18,GGGACACC,0.478 ± 0.0106
19,AATGATCC,0.17 ± 0.0375
20,AACACGAA,0.305 ± 0.0107
21,AGTGTTTG,0.336 ± 0.0138
22,AGGGTGTC,0.4879 ± 0.00164
23,CCCTGTCC,0.152 ± 0.0156
24,ATACACGA,0.38 ± 0.00658
25,CAACACGG,0.38 ± 0.0301

row,Sequence,binding signal [E-score]
1,CCCAAACG,0.169 ± 0.00462
2,ACGTGTGA,0.293 ± 0.00636
3,ACACCTAC,0.4555 ± 0.00215
4,ATAGGGGG,0.259 ± 0.00343
5,ACCGAATG,0.173 ± 0.0343
6,GAATAACA,0.151 ± 0.00831
7,CCCCCTAC,0.267 ± 0.031
8,CGGGTCAC,0.246 ± 0.0313
9,CGCAACAC,0.366 ± 0.00704
10,AGTGTTCG,0.369 ± 0.0134
11,ACCCCCCC,0.31 ± 0.0449
12,AACACCAG,0.4653 ± 0.00151
13,GCGTACAC,0.4123 ± 0.00366
14,ACACACAC,0.315 ± 0.0422
15,ACCCACGA,0.153 ± 0.0296
16,CTCGACAC,0.419 ± 0.0214
17,GTACACAA,0.308 ± 0.0492
18,CATGGACA,0.216 ± 0.0185
19,TATTCTAA,0.213 ± 0.0183
20,CGTATCCA,0.159 ± 0.0161
21,GGAGTAGA,0.2198 ± 0.000615
22,CGTGTCCC,0.398 ± 0.0161
23,CCGACCCC,0.24 ± 0.0393
24,AGGCGTAC,0.221 ± 0.0327
